Results on nine compounds are retold here after PubChem BioAssay.

Values without a mark were called inactive. Calls of active or inactive are those of the source.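 Rule for the calls: active = inhibition above the hit cutoff set in the earlier primary screen (cut at about 27% in these data); inactive = the rest.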

The target of this assay is Protein phosphatase methylesterase 1 (Homo sapiens) (UniProt Q9Y570). Put plainly: human PME-1 methylesterase inhibition confirmation – biochemical, fluorescence polarization, FP-Rh probe, triplicate (AID 2171).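 Note: 0% = enzyme with DMSO and 100% = wells lacking PME-1.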 The settings on record: recombinant PME-1, FP-Rh probe fluorescence polarization; at 5.9 µM; active compounds read high. On the technique in general: Polarisation of emitted light reports the rotation of a fluorescent probe.
Protein phosphatase methylesterase 1 (Homo sapiens), sequence (Q9Y570 whole entry, looked up): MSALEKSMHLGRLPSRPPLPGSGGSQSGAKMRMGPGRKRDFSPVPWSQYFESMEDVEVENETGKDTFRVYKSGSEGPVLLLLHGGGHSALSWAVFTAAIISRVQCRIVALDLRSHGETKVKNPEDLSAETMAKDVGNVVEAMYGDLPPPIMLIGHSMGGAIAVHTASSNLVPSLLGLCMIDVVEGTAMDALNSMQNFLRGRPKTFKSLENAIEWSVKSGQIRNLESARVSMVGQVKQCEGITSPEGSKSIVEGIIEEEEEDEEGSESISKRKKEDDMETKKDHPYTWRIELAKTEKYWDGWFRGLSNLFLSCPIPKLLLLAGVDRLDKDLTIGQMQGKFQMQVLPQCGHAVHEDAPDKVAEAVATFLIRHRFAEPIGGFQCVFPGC
The term inhibition denotes the percentage by which the read-out fell short of the control. For the compound `O=C(O)c1ccccc1N/N=C/c1cc(Br)cc(Br)c1O`, the inhibition is 43.7% (active).

Consider `CCOc1cc(/C=C2\N=C(SCC)SC2=O)cc([N+](=O)[O-])c1OC(C)=O`, for which the inhibition is 47.5% (active).

For `CC1=NN(c2ccccc2)C(=O)C1N=Nc1cccc(O)c1` (centres undefined), the inhibition was 28.1% (active).

As for `O=C(O)CSc1cc(NS(=O)(=O)c2ccc(Cl)cc2)c2ccccc2c1O`, the inhibition is 14.2%.

In the case of `N#Cc1ccc(Nc2nc(-c3ccc(O)cc3O)cs2)cc1C(F)(F)F`, the inhibition was 51.9% (active).

`O=C(O)c1cc(NN=C2c3ccccc3-c3ccccc32)ccc1Cl`: the inhibition is 41.9% (active).

`O=C(N=Nc1c(O)[nH]c2ccccc12)c1cccs1`: the inhibition is 42.6% (active).

Consider `CCCSc1nnc(NC(=O)c2sc3nc(-c4cccs4)ccc3c2N)s1`, for which the inhibition is 37.4% (active).

`C/C(=N/NC(=O)c1cc2ccccc2cc1O)C1C(=O)c2ccccc2C1=O`: the inhibition was 68.6% (active).
